Here are results for nine compounds from PubChem BioAssay (EPA / NIEHS).

Each structure is given as a SMILES string. Results filed as inconclusive are left out. Active and inactive are the calls of the source. The calls were made as follows, unless noted: active = hit-call score of the fitted dose curve at least 0.9, where 1 is the maximum; inactive = score below 0.9.

The first test concerns SRY-box transcription factor 17 (SOX17) Protein Expression, Deisenroth Lab, SOX17 (gene 64321). The test can be described thus: CCTE_Deisenroth_DEVTOX-GLR_Endo_SOX17: CCTE's DevTox GLR-Endo Assay Evaluation of SRY-box transcription factor 17 (SOX17) Protein Expression, Deisenroth Lab (AID 2284413). Put shortly:
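Fluorescent microscopy of a SOX17 reporter in RUES2-GLR pluripotent cells scored endoderm differentiation after 48 h and two 24-h-spaced exposures. Values are percent change in SOX17+ population against 0.2% DMSO, n=4 experimental replicates.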
For `CCCCC(CC)COC(=O)c1ccccc1C(=O)O` (centres undefined), the AC50 was 100 µM (active).
With `OB(O)O`, the result was inactive.
Turning to `CC(C)(c1ccc(O)cc1)c1ccc(O)cc1`, the AC50 was 50.8 µM (active).

Another test concerns Brachyury (BRA) Protein Expression, TBXT (gene 6862). The test can be described thus: CCTE_Deisenroth_DEVTOX-GLR_Endo_BRA: CCTE's DevTox GLR-Endo Assay Evaluation of Brachyury (BRA) Protein Expression, Deisenroth Lab (AID 2284417). Put shortly:
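Endpoint is the fraction of BRA reporter-positive cells over total nuclei, corrected by subtracting the 0.2% DMSO value. Chemicals (1 nM - 200 uM, 10 points) were dosed twice during 48 h differentiation of RUES2-GLR cells, read by imaging.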
With `CCCCC(CC)COC(=O)c1ccccc1C(=O)O` (centres undefined), the AC50 is 160 µM (active).
Consider `OB(O)O`, for which the AC50 was 30.5 µM (active).
Take `CC(C)(c1ccc(O)cc1)c1ccc(O)cc1`: the half-maximal activity concentration (AC50) was 83.8 µM (active).

System in another test: not listed separately
The test can be described thus: CCTE_Deisenroth_DEVTOX-GLR_Endo_CellCount: Viability Assessment in CCTE's DevTox GLR-Endo Assay, Deisenroth Lab (AID 2284420). How it is done:
CCTE_Deisenroth_DEVTOX-GLR_Endo assay is a cell-based, multiplex-readout assay that uses RUES2-GLR, a human pluripotent cell line, with measurements taken at 48 hours after chemical dosing in a 384-well microplateCCTE_Deisenroth_DEVTOX-GLR_Endo_CellCount is 1 of 4 assay components calculated from the CCTE_Deisenroth_DEVTOX-GLR_Endo assay and it measures cell count. Using fluorescent nuclear staining, loss-of-signal activity can be used to understand changes in cell viability with fluorescent microscopy. It is designed to make measurements of nuclei counts as a surrogate for cell number, as detected with optical fluorescence microscopy by Perkin Elmer Harmony nuclei detection algorithm. To generalize the intended target to other relatable targets, this assay component is annotated to the cell cycle intended target family, where the subfamily is cytotoxicity.Data from the assay component CCTE_Deisenroth_DEVTOX-GLR_Endo_CellCount was analyzed as 1 assay endpoint. The endpoint the percent change in cell count relative to the 0.2% DMSO control in the CCTE_Deisenroth_DEVTOX-GLR_Endo assay. Furthermore, this assay endpoint can be referred to as a primary readout, because this assay has produced multiple assay endpoints where this one serves as a measure of cytotoxicity.
All assay protocols are aligned to the DevTox GLR-Endo assay workflow. Cells are seeded into 384-well microplates for 24 hours prior to initiating differentiation in defined media for a total duration of 48 hours. A total of two chemical exposures are administered in 24-hour intervals during the 48-hour differentiation period. At the assay termination point, cells are fixed and stained with a fluorescent dye demarcating the nucleus. High-content imaging is used to acquire brightfield and fluorescent channel images across 5 fields per well. Cell identification and mean biomarker fluorescence intensities are calculated with image analysis software to determine the total cell counts for viability assessment and the biomarker expression frequency for each lineage-dependent assay. […]
`CCCCC(CC)COC(=O)c1ccccc1C(=O)O` (centres undefined): the AC50 was 109 µM (active).
Turning to `OB(O)O`, the call was inactive.
For the compound `CC(C)(c1ccc(O)cc1)c1ccc(O)cc1`, the AC50 was 35.5 µM (active).

A further test concerns SRY-box transcription factor 17 (SOX17) Protein Expression, Deisenroth Lab, SOX17 (gene 64321). The test can be described thus: CCTE_Deisenroth_DEVTOX-GLR_Pluri_SOX17: CCTE's DevTox GLR-Pluri Assay Evaluation of SRY-box transcription factor 17 (SOX17) Protein Expression, Deisenroth Lab (AID 2284427; active = hit-call score of the fitted dose curve at least 0.9, where 1 is the maximum). Put shortly:
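RUES2-GLR pluripotent cells were induced toward endoderm over 48 h and received two compound doses 24 h apart, in a 10-point series from 1 nM to 200 uM. The percentage of SOX17+ cells among total cells was measured by high-content imaging and reported minus the 0.2% DMSO control.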
Consider `CCCCC(CC)COC(=O)c1ccccc1C(=O)O` (centres undefined), for which the AC50 is 100 µM (active).
As to `OB(O)O`, the result was inactive.
Turning to `CC(C)(c1ccc(O)cc1)c1ccc(O)cc1`, the concentration at half-maximal activity (AC50) is 29.3 µM (active).

For the next test, the system named is SRY-box transcription factor 2 (SOX2) Protein Expression, Deisenroth Lab, SOX2 (gene 6657). Nature of the test: CCTE_Deisenroth_DEVTOX-GLR_Pluri_SOX2: CCTE's DevTox GLR-Pluri Assay Evaluation of SRY-box transcription factor 2 (SOX2) Protein Expression, Deisenroth Lab (AID 2284428). The method, boiled down: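 RUES2-GLR human pluripotent cells, two exposures 24 h apart over 48 h differentiation; 10-point series 1 nM - 200 uM. High-content imaging gives SOX2+ cells divided by cell count, reported as percent change versus 0.2% DMSO.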
In the case of `CCCCC(CC)COC(=O)c1ccccc1C(=O)O` (centres undefined), the AC50 is 100 µM (active).
With `OB(O)O`, the compound was classed as inactive.
`CC(C)(c1ccc(O)cc1)c1ccc(O)cc1`: the AC50 was 38.9 µM (active).

In another test the test system is Brachyury (BRA) Protein Expression, Deisenroth Lab, TBXT (gene 6862). Nature of the test: CCTE_Deisenroth_DEVTOX-GLR_Pluri_BRA: CCTE's DevTox GLR-Pluri Assay Evaluation of Brachyury (BRA) Protein Expression, Deisenroth Lab (AID 2284429; active = hit-call score of the fitted dose curve at least 0.9, where 1 is the maximum). Put shortly: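 Mesoderm readout after 48 h differentiation of human RUES2-GLR cells, dosed twice (24-h intervals) at 1 nM - 200 uM. BRA+ frequency from fluorescence imaging of fixed, nuclear-stained cells, DMSO-corrected.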
For `CCCCC(CC)COC(=O)c1ccccc1C(=O)O` (centres undefined), the AC50 is 70.4 µM (active).
Take `OB(O)O`: the call was inactive.
Take `CC(C)(c1ccc(O)cc1)c1ccc(O)cc1`: the AC50 is 38.4 µM (active).

System in another test: not listed separately
Nature of the test: CCTE_Deisenroth_DEVTOX-GLR_Pluri_CellCount: Viability Assessment in CCTE's DevTox GLR-Pluri Assay Evaluation of Total Cell Counts, Deisenroth Lab (AID 2284430). The method, boiled down:
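Cytotoxicity readout: fluorescent nuclei counts by high-content imaging, expressed as percent change relative to 0.2% DMSO. Human RUES2-GLR pluripotent line differentiated 48 h, dosed twice at 24-h intervals across 1 nM - 200 uM (10 points).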
For `CCCCC(CC)COC(=O)c1ccccc1C(=O)O` (centres undefined), the call was inactive.
Take `OB(O)O`: the outcome was inactive.
As to `CC(C)(c1ccc(O)cc1)c1ccc(O)cc1`, the AC50 was 19.7 µM (active).

For the next test, the system named is TTR (gene 7276). The test can be described thus: CCTE_GLTED_hTTR_0.125uM: CCTE's human Transthyretin (hTTR) Inhibition Assay, with 0.125uM TTR, Great Lakes Toxicology and Ecology Division (GLTED) Lab (AID 2284431).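 Also: hits lower the fluorescence signal relative to DMSO baseline.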 Put shortly: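 Cell-free displacement of ANSA probe from 0.125uM TTR after 2 h incubation with chemical. Fluorescence read at 380 nm excitation/475 nm emission; loss of signal relative to DMSO indicates T4-site displacement.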
For the compound `CCCCC(CC)COC(=O)c1ccccc1C(=O)O` (centres undefined), the AC50 is 1.44 µM (active).
`COC(=O)c1ccc(I)cc1S(=O)(=O)NC(=O)Nc1nc(C)nc(OC)n1`: the AC50 is 1.8 µM (active).
In the case of `N#CSCSc1nc2ccccc2s1`, the AC50 is 10.1 µM (active).
In the case of `CCCN(CCC)c1c([N+](=O)[O-])cc(C(F)(F)F)c(N)c1[N+](=O)[O-]`, the AC50 is 0.348 µM (active).
In the case of `O=C(Nc1ccc([N+](=O)[O-])cc1Cl)c1cc(Cl)ccc1O`, the half-maximal activity concentration (AC50) is 0.633 µM (active).
Consider `CC(C)CCCCCCc1ccc(O)cc1`, for which the AC50 was 1.87 µM (active).
Regarding `O=C(O)C1(C(=O)Nc2ccc(Cl)cc2Cl)CC1`, the AC50 was 8.06 µM (active).
On the same count and under the same terms, to `CC(C)(c1ccc(O)cc1)c1ccc(O)cc1` belongs 7.82 µM (active).
